CHX counter: counter-screen for Shiga toxin inhibitors: cycloheximide protein synthesis inhibition; max response, %; hit rate 12% among 300,000; cell reporter, cycloheximide protein synthesis inhibition counterscreen; in the data active means max response mostly above about 13%, no sharp cut-off; inactive means mostly below about 14%; further: read at 38.3 µM for the half of the compounds with a filed dose
Shiga inhibitor: Shiga toxin inhibition; Vero cells, Shiga toxin protein synthesis inhibition reporter; inhibition, % at 38.7 µM; hit rate 9.2% among 290,000; in the data active means inhibition mostly above about 28%, no sharp cut-off; inactive means mostly below about 43%
AmpC detergent: AmpC beta-lactamase inhibition with detergent present | P00811 | AmpC hydrolysis of nitrocefin, absorbance 480 nm, 0.01% Triton | Potency, µM (series often up to 114 µM), hits mostly inhibitors | hit rate 0.041% among 370,000 | AID 485294; further: nearly all actives have a fitted effect of over 25% in size
Target sequence (P00811 whole entry, looked up): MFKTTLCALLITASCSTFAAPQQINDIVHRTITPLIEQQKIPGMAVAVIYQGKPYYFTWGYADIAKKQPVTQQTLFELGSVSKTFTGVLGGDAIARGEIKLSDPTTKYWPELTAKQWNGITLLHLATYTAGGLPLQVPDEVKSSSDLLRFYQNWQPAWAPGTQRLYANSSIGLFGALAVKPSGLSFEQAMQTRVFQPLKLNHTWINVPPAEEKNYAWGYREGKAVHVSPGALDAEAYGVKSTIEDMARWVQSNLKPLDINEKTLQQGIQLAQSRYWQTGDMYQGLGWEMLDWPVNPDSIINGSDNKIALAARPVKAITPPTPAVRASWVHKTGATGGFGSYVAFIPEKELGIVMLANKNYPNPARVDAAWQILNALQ
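AmpC (5.3 nM in the dispensed reagent) in 20 mM phosphate pH 7.0 with 0.01% (detergent screen) or 0.0001% Triton X-100 was preincubated with compounds for 15 min at room temperature. Nitrocefin was then added from an 800 uM solution, and hydrolysis was followed at 480 nm.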
NS1 function inh: influenza NS1 inhibition; Potency, µM (doses to about 46.1 µM); AID 2326; hit rate 0.4% among 270,000; calls by dose curve; further: actives are rising curves; nearly all actives have a fitted effect of over 50% in size
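Read-out: OD600 growth recovery of NS1-expressing budding yeast. Cells grown overnight at 30C in -URA glucose medium, washed, resuspended and diluted 1:100 in 2% galactose assay medium, pH 6.0. Same strain lacking NS1 served as positive control.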
AmpC no deterg: blocks E. coli AmpC beta-lactamase in detergent-free assay | hit rate 0.52% among 330,000 | AID 485341 | Potency, µM (titrated, usually from 57.1 µM), usual class: inhibitors | P00811 | AmpC nitrocefin hydrolysis, absorbance 480 nm, 0.0001% Triton; further: nearly all actives have a fitted effect of over 20% in size
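20 mM phosphate pH 7.0 + 0.01% (detergent screen) or 0.0001% Triton X-100; 5.3 nM AmpC reagent; cpd preinc 15 min RT; nitrocefin (800 uM stock) to start; A480 q20 s × 4 min; Activity was normalised to no-enzyme and no-compound control wells.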
Each line names hits and unclear results; the compound was inactive in the other large screens. Shown is part of a subset that was picked to be rich in hits. Unless noted, the call rests on the fitted dose curve; in most records, active means well fitted curve in the direction sought with a large enough effect; inconclusive means small, poorly fitted or top-dose-only effect, or another doubt; inactive means no such curve, though single readings can be large; an effect the other way counts as inactive or inconclusive.

CCCNC(=O)c1c(NC(=O)c2ccccc2F)sc2c1CCCCC2	none (no result: CHX counter, Shiga inhibitor, NS1 function inh, AmpC no deterg)
COc1ccc(C(=O)NC(C)CCn2cccn2)cc1OC1CCN(C(C)C)CC1 (stereo not drawn)	none
Oc1ccccc1-c1nnc(COc2ccccc2)o1	CHX counter 27, AmpC detergent inconclusive
CCOc1ccccc1OCCCOc1ccc(C)cc1Cl	CHX counter 23, Shiga inhibitor 62
CC(C)[C@](N)(C(=O)O)c1ccccc1	none (no result: CHX counter, Shiga inhibitor, AmpC detergent, AmpC no deterg)
C/C(CC(=O)Nc1ccc([N+](=O)[O-])cc1)=N\NC(=O)c1ccccc1[N+](=O)[O-]	none
O=C(NC1CCCCC1)c1ccc2c(c1)N(Cc1cccc(Cl)c1)C(=O)c1ccccc1S2=O (stereo not drawn)	none (no result: CHX counter, Shiga inhibitor, NS1 function inh, AmpC no deterg)
Cc1cc(O)c(C=O)c2c1C(=O)Oc1c(CO)c(O)c3c(c1O2)C(O)OC3=O (stereo not drawn)	AmpC detergent 50.1µM
COC(=O)N/N=C/c1cn(CCOc2ccc(OC)cc2)c2ccccc12	none
CC(/C=N/N1CCN(c2ccccc2)CC1)=C\c1ccccc1	none
CCN(CC)c1ccc(C(=O)N/N=C(\C)c2ccc(O)cc2)cc1	none
O=C1C(Cl)=C(NCC2CCCO2)C(=O)N1CCc1ccccc1 (stereo not drawn)	CHX counter 57, Shiga inhibitor 56
CCOC(=O)c1sc(NC(=O)C(C)(C)C)cc1C	CHX counter 27.6, Shiga inhibitor active, AmpC detergent inconclusive, AmpC no deterg 10µM
CC(=Nc1cc(C(=O)c2ccccc2)ccc1N)C1=C(O)CC(C)(C)CC1=O	CHX counter 29, Shiga inhibitor 125 (no result: NS1 function inh)
O=C1NC2(CCCCC2)N=C1c1ccc(Br)cc1	CHX counter 15
Cc1ccc(CNS(=O)(=O)c2ccc(CN3C(=O)c4cccnc4C3=O)s2)o1	none
Nc1cccc2c3c(oc12)CCCC3	CHX counter 9.4
CN(C)c1ccc(N/C=C/C(=O)C(C)(C)C)cc1	Shiga inhibitor 148
C/C(=N\NC(=O)c1ccoc1C)c1cccnc1	CHX counter 42.1
O=C(c1cc2ccccc2oc1=O)N(Cc1ccccc1)Cc1ccc2c(c1)OCO2	none
O=C(Nc1cccc(C(F)(F)F)c1)c1cc(-c2cccs2)on1	CHX counter 23.0, AmpC detergent inconclusive
O=C(NC(=S)Nc1cc(C(F)(F)F)ccc1Cl)c1ccccc1	none
CCC(C)(O)c1[nH]c2ccc(C(=O)OC)cc2c1C (stereo not drawn)	CHX counter 22.4, Shiga inhibitor 33.6
CCN(CC)C(=O)c1c(NC(=O)c2ccccc2F)sc2c1CCC(C(C)(C)C)C2 (stereo not drawn)	none (no result: CHX counter, Shiga inhibitor, NS1 function inh, AmpC no deterg)
CCOc1ccc(CCNC(=O)Cn2nnc(-c3ccc(OC)c(OC)c3)n2)cc1OCC	none (no result: CHX counter, Shiga inhibitor, NS1 function inh, AmpC no deterg)
CCOC(=O)N1CCN(C(=O)Cn2nc(C)n3nc(-c4ccccc4)cc3c2=O)CC1	AmpC detergent inconclusive
Clc1ncc(CN2CCN(Cc3ccccc3)CC2)s1	none
N/C(=N\N=C/c1ccc(F)cc1)N/N=C\c1ccc(F)cc1	CHX counter 11.1
COc1ccc(CC(=O)Nc2nc3ccc(F)cc3s2)cc1S(=O)(=O)N1CCOCC1	CHX counter 40.1, Shiga inhibitor 69.8
CC(=O)C(C)Oc1ccc(Cc2ncc(C(F)(F)F)cc2Cl)cc1 (stereo not drawn)	none
CCOc1ccc(OCCC(=O)OCC(=O)N2CCN(S(=O)(=O)c3ccc(Cl)cc3)CC2)cc1	CHX counter 35, Shiga inhibitor 54
O=C(CSc1nc2nn(-c3ccccc3)c(=O)c-2c2n1CCCCC2)Nc1ccc(F)c(F)c1	AmpC no deterg 10µM (no result: CHX counter, Shiga inhibitor, AmpC detergent, NS1 function inh)
COc1ccc(N2CCN(S(=O)(=O)c3c(C)nc4sc(C)cn4c3=O)CC2)cc1	none (no result: CHX counter, Shiga inhibitor, NS1 function inh, AmpC no deterg)
CCCC(c1cc(C(C)(C)C)c(O)cc1C)c1cc(C(C)(C)C)c(O)cc1C	none (no result: CHX counter, Shiga inhibitor, AmpC detergent, AmpC no deterg)
COc1ccc(C(=O)Nc2ccc(NC(=O)c3cccc(F)c3)cn2)cc1	none
O=c1oc(-c2cccc(Cl)c2)nc2c1cnn2-c1ccccc1	none
CSCC[C@H](NC(=O)[C@@H]1CCCN1C(=O)CNC(=O)[C@H](CCCCN)NC(=O)[C@H](Cc1cnc[nH]1)NC(=O)[C@H](CO)NC(=O)[C@H](CC(C)C)NC(=O)[C@H](CCCN=C(N)N)NC(=O)[C@@H]1CCCN1C(=O)[C@H](CCCN=C(N)N)NC(=O)[C@@H]1CCC(=O)N1)C(=O)N1CCC[C@H]1C(=O)N[C@@H](Cc1ccccc1)C(=O)O	none (no result: AmpC detergent, NS1 function inh, AmpC no deterg)
COc1cc(CNc2ccccc2SC)ccc1O	Shiga inhibitor 70, AmpC detergent inconclusive
CC(=O)NC(C)C(=O)OCC(=O)c1ccc(-c2ccccc2)cc1 (stereo not drawn)	CHX counter 16, Shiga inhibitor 49, AmpC detergent inconclusive (no result: NS1 function inh)
CCNC(=O)CCCOc1ccc(Cl)cc1Cl	CHX counter 28.8, Shiga inhibitor 53.9
C/C(=N\NC(=O)c1ccccc1C)c1cccc([N+](=O)[O-])c1	AmpC detergent inconclusive
Clc1ccccc1CSc1snnc1-c1ccccc1	CHX counter 37.5, Shiga inhibitor 63.6
COC(=O)c1ccc(CC(=O)c2nc3ccccc3s2)cc1	CHX counter 20
Cc1ccc(C(=O)C[n+]2ccccc2)cc1	CHX counter 25, Shiga inhibitor 36
Cc1ccc(NC(=O)c2ccc3nc[nH]c3c2)c(O)c1	CHX counter 33, Shiga inhibitor 74 (no result: NS1 function inh)
CCCc1cnc(N2CCN(C(=S)NC)CC2)nc1	CHX counter 44, Shiga inhibitor 66
CC(=O)N1CCc2cc(S(=O)(=O)N3CCCCCC3)ccc21	none
C#CCSc1nc(-c2cccs2)ccc1C#N	none
OCc1cn(-c2ccccc2)nc1-c1ccco1	AmpC detergent inconclusive
C=CCNC(=O)C1CC(=O)N(c2ccc(OCc3ccccc3Cl)cc2)C1 (stereo not drawn)	CHX counter 33.3, Shiga inhibitor 33.2
COc1ccc(OC)c(Nc2nc(-c3sc(N)nc3C)cs2)c1	none
O=c1nc(N/N=C/c2c[nH]c3ccccc23)cn[nH]1	CHX counter 40, Shiga inhibitor 45
COc1cccc(C(=O)Nc2nnc(-c3ccccc3)s2)c1	CHX counter 33, Shiga inhibitor 112, AmpC no deterg inconclusive
Oc1ccccc1-c1nnc(-c2ccc(C(F)(F)F)cc2)o1	CHX counter 35
Cc1cc(=O)[nH]c(SCCOc2ccc3c(c2)CCC3)n1	none (no result: AmpC no deterg)
CCOc1ccc(/C=C/C(=O)c2cc(Br)ccc(=O)c2O)cc1	AmpC detergent inconclusive, AmpC no deterg 31.6µM
COc1ccc(-c2cc(C(=O)N3CCCc4ccccc43)no2)cc1OC	none
CCCN(C(=O)C1CCN(S(=O)(=O)c2c(C)noc2/C=C/c2ccc(C)cc2)CC1)c1ccccc1F	none (no result: CHX counter, Shiga inhibitor, NS1 function inh, AmpC no deterg)
Cc1ccccc1OCC(=O)Nc1ccc(C(=O)OCc2cc(=O)n3c(C)csc3n2)cc1	none (no result: CHX counter, Shiga inhibitor, NS1 function inh, AmpC no deterg)
C=CCn1cnc2c(nnn2-c2ccc(OC)c(OC)c2)c1=O	none
COc1ccccc1OCc1ccc(C(=O)N2CCCCC2)o1	CHX counter 13
CC1CCCC(C)N1C(=O)COC(=O)COc1ccc(C#N)cc1 (stereo not drawn)	none (no result: CHX counter, Shiga inhibitor, AmpC detergent, NS1 function inh)
CC(=O)N(c1cccc(Cl)c1)c1nc(C)cc(C)c1C#N	none
COc1cccc(CNC(=O)Cc2ccc(NC(=O)C3=C(C)OCCS3)cc2)c1	CHX counter 29, Shiga inhibitor 41
CCC(C)NC(=O)CSc1nnc(-c2ccc(Cl)cc2)n1N (stereo not drawn)	none (no result: NS1 function inh)
O=[N+]([O-])c1ccccc1-c1ccc(C(=S)N2CCCC2)o1	CHX counter 44, Shiga inhibitor 97 (no result: NS1 function inh)

Screening data deposited in PubChem by National Center for Advancing Translational Sciences (NCATS).
